Compounds with a hit are over-represented: about 3.7% of the library has one in this group of screens.
tim10-1 inh: inhibits growth of tim10-1 mutant yeast; S. cerevisiae tim10-1 ts strain growth, BacTiter-Glo, 24 h; inhibition, % at 20 µM; hit rate 2.2% among 330,000; AID 463190;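 active means inhibition of at least 40%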;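 further: mutant grown at 25 °C; 0% = DMSO wells with yeast and 100% = wells holding no yeast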
tim23-1 inh: inhibits growth of tim23-1 mutant yeast | inhibition, % at 20 µM | AID 463212 | S. cerevisiae tim23-1 growth, BacTiter-Glo luminescence, 24 h | hit rate 1.3% among 330,000;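 active means growth inhibition of the mutant yeast at or above 50%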;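 further: temperature-sensitive mutant grown at 25 °C; plate controls were DMSO-treated mutant yeast for no effect and medium wells lacking yeast for full effect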
TIM10 inh: TIM10 yeast growth inhibition. AID 463195. hit rate 1.4% among 330,000. inhibition, % at 10 µM. S. cerevisiae TIM10 strain growth, BacTiter-Glo luminescence, 24 h;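 active means inhibition of 40% or more at the single tested concentration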;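 further: wild-type TIM10 isogenic control strain grown at permissive 25 °C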
PfHsp90 yeast 2: reduces growth (ATP signal) of yeast expressing P. falciparum Hsp90; inhibition, % at 9.4 µM; S. cerevisiae expressing PfHsp90, BacTiter-Glo ATP, 48 h; yeast lacking PDR1 and PDR3 efflux regulators; hit rate 0.32% among 310,000;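 active means every replicate shows inhibition above about 80%, whatever the replicate mean, limit read from the data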;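 further: 0% = DMSO neutral controls and 100% = 20 µM radicicol positive controls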
Rce1 inhib: inhibitors of yeast Ras-converting enzyme | Q03530 | yeast membranes, quenched prenylated peptide cleavage fluorescence | calls only | hit rate 0.27% among 290,000 | AID 2563;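 active means fall in fluorescence gain of 50% or more versus controls, with final raw signal at or below 3038400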;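 further: plate controls were neutral control wells for no effect and wells lacking membranes for full effect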
Target sequence (Q03530 whole entry, looked up): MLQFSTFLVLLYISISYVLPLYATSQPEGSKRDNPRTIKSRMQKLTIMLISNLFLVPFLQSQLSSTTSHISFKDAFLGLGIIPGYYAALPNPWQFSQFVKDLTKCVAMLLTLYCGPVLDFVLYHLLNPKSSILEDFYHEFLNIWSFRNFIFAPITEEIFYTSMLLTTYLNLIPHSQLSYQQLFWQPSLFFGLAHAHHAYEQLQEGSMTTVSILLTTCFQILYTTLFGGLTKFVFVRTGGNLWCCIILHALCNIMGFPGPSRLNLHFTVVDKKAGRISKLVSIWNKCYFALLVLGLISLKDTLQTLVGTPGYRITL
TIM10 conf: TIM10 yeast growth inhibition, confirmed | S. cerevisiae tim10 strain growth, BacTiter-Glo luminescence, 24 h | hit rate 63% among 4,600 | AID 463215 | inhibition, % at 10 µM | shares compounds with TIM10 inh;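 active means inhibition of yeast growth at or above a set limit in either of two replicates at 10 µM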;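 further: this counterscreen used the strain with wild-type TIM10; 0% = yeast with DMSO and 100% = medium wells lacking yeast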
An asterisk follows results filed as active; i = inactive; . = no result shown.

SMILES	tim10-1 inh	tim23-1 inh	TIM10 inh	PfHsp90 yeast 2	Rce1 inhib	TIM10 conf
COc1cc(NC(=O)Cc2ccc(S(=O)(=O)N3CCOCC3)s2)c(OC)cc1Cl	29.8	24.5	12.7	16.2	i	.
O=C(CCCN1C(=O)/C(=C\c2cccc(Br)c2)SC1=S)Nc1cccnc1	35.5	36.9	44.8*	-10.0	i	29.0
Cc1cc(C(=O)COC(=O)CC2Sc3ccccc3NC2=O)c(C)n1-c1ccccc1 (stereo not given)	36.2	25.7	57.4*	-7.6	.	32.0*
O=C(Nc1ccc(N2CCOCC2)cc1)c1cc(-n2cnnc2)ccc1Cl	-15.0	-17.7	96.5*	-9.9	i	-8.7
COc1ccc(N2CCN(CCCNC(=O)Cn3c(=O)c4cccn4c4ccccc43)CC2)cc1	3.9	1.0	45.8*	6.8	i	8.6
CC(C)[C@H](NC(=O)OCc1ccccc1)C(=O)OCC(=O)NC1(C#N)CCCC1	-0.4	-0.8	3.2	-46.3	i	.
CCOc1ccccc1N(CC(=O)NCCc1ccc(OC)c(OC)c1)S(=O)(=O)c1ccccc1	12.5	29.6	10.3	-23.6	i	.
CC1=CC(=C(C#N)c2nc3ccccc3s2)C=C(C)N1CC1CCCO1 (stereo not given)	18.9	19.3	23.3	5.6	.	.
COc1ccc(CNC(=S)N/N=C/c2ccc(OC)c(OC)c2)cc1	20.2	7.4	40.2*	-38.7	i	23.0
Cc1nc(NC(=O)c2ccccc2)sc1-c1csc(N)n1	35.1	25.6	43.9*	-27.3	i	24.1
O=C(O)C(=O)Nc1ccc(NC(=O)C(c2ccccc2)c2ccccc2)cc1	21.0	22.9	-0.3	-26.2	i	.
S=c1[nH]nc(-c2ccc(Br)o2)n1Cc1ccccc1	37.9	46.2	46.1*	-0.1	i	34.6*
COc1cc(CN2c3ccccc3C(=O)CS2(=O)=O)cc(OC)c1	25.8	43.4	7.2	-15.0	.	.
Cc1ccc(/C=N/n2cc(-c3ccccc3)[nH]c2=S)s1	23.9	27.7	41.4*	-63.3	i	42.2*
CCN(CC)c1ccc(/C=N/NC(=S)NCc2ccccc2)cc1	34.4	4.9	44.2*	-12.3	i	-0.8
O=S(=O)(c1cccc(-c2nnc(SCc3nc4ccccc4s3)o2)c1)N1CCOCC1	22.4	3.1	43.3*	24.7	i	13.5
Cc1ccc(-c2csc(N(CC3CCCO3)C(=O)c3ccco3)n2)cc1 (stereo not given)	27.3	5.0	43.3*	-16.9	i	42.3*
CCn1cc(/C=C(\NC(=O)c2ccccc2Cl)C(=O)N2CCN(C)CC2)c2ccccc21	-12.2	10.6	-7.7	44.6	i	.
O=C(N/C(=C\c1ccccc1)C(=O)N1CCOCC1)c1cccc(Br)c1	16.4	6.5	-0.6	-8.7	i	.
O=Cc1ccc(N2CCCC2)c([N+](=O)[O-])c1	3.0	14.5	-5.0	20.5	i	.
Cc1ccc(C(=O)NC(=S)Nc2ccccc2N2CCCC2)cc1[N+](=O)[O-]	32.4	44.1	42.7*	-6.7	i	-38.9
COc1ccc(N2C(=O)CC(Sc3nc(C)cc(C)c3C#N)C2=O)cc1 (stereo not given)	30.3	30.7	41.7*	6.6	i	28.4*
O=C1S/C(=C\c2ccc(N3CCOCC3)o2)C(=O)N1c1ccccc1	11.7	14.8	14.1	-127.1	i	.
CNc1nc(NN)nc(Nc2ccccc2)n1	15.6	-1.9	95.9*	4.2	i	6.3
Cn1cccc1/C=N/NC(=O)c1sc2ccccc2c1Cl	8.2	46.4	46.3*	-45.9	i	49.4*
SMILES	tim10-1 inh	tim23-1 inh	TIM10 inh	PfHsp90 yeast 2	Rce1 inhib	TIM10 conf
COc1ccc(-c2nn(-c3ccccc3)cc2C(=O)Nc2nccs2)cc1	36.2	45.0	42.9*	-25.0	i	29.6
CCOc1ccc(NS(=O)(=O)c2cc(C(=O)N3CCN(c4ccccc4O)CC3)ccc2Cl)cc1	26.8	21.4	8.8	.	.	.
CC1(C)C(=O)Nc2ccccc2N1C(=O)COC(=O)Cc1c(F)cccc1Cl	22.3	33.1	0.8	-11.2	i	.
CC/C(=N\Nc1ccc([N+](=O)[O-])cc1[N+](=O)[O-])c1ccc(O)cc1	35.2	18.5	19.8	-56.2	i	.
CCOC(=O)N1CCN(C(=O)CN(C)S(=O)(=O)c2ccc(Cl)cc2)CC1	-10.9	15.3	-1.9	-21.1	i	.
CC(=O)N(CCC(Cc1ccccc1)c1ccc2c(c1)OCO2)Cc1ccccc1F (stereo not given)	30.0	16.0	18.2	-11.4	i	.
CCCCn1c(N)c(N(CCOC)C(=O)CCC2CCCCC2)c(=O)[nH]c1=O	8.7	-3.1	5.2	-4.0	.	.
COc1ccc(NC(=O)C2CCCN(c3nn4c(=O)cc(C)nc4s3)C2)c(OC)c1 (stereo not given)	0.5	-0.6	-3.6	12.1	i	.
CSc1ccccc1NC(=O)Cn1c([N+](=O)[O-])cnc1C	10.2	12.1	-7.5	13.9	i	.
COc1cccc(C(=O)NC(=S)Nc2ccccc2N2CCCCC2)c1	28.4	29.4	40.8*	-2.6	i	25.8
COc1ccc(C(=O)Nc2ccccc2C(=O)Nc2cc(C)ccn2)cc1	30.1	49.9	43.0*	15.3	i	44.5*
CCCOc1ccc(CC(=O)NNC(=S)Nc2ccccc2)cc1Br	31.3	42.4	45.6*	18.6	i	26.9*
Cc1ccc2c(c1)sc(=NC(=O)c1cccs1)n2C	14.6	49.9	58.7*	-0.2	i	60.1*
O=C(N/N=C/c1ccc(Cl)cc1Cl)c1ccncc1	4.9	14.1	-5.2	-1.0	i	.
Cc1ccc(S(=O)(=O)NC2CCCc3ccccc32)cc1C (stereo not given)	35.3	12.0	44.9*	3.0	i	-3.6
Cc1ccc(-c2nc(CS(=O)CC(=O)NCCN3CCCCC3C)c(C)o2)cc1 (stereo not given)	18.9	10.1	-8.1	-16.4	i	.
Cn1c(O)c(C2=c3ccccc3=NC2=O)sc1=Nc1ccc(Cl)cc1	26.9	11.4	48.6*	12.9	i	18.4
CC1CCN(C(=S)c2cn(Cc3ccc(F)cc3)c3ccccc23)CC1	35.5	27.5	54.6*	-10.0	i	38.1*
CSC1=C(C#N)C(=O)NC(c2ccc(Cl)cc2)S1 (stereo not given)	30.6	43.7	45.5*	-0.1	i	23.3
CN1CCN(C(c2ccc(C(F)(F)F)cc2)c2ccc3cccnc3c2O)CC1 (stereo not given)	36.3	48.7	9.6	.	.	.
Cc1cc(C)n(-c2nc(NC(C)(C)C)nc(NC(C)(C)C)n2)n1	35.1	41.9	45.0*	-30.9	i	43.0*
N/C(=N\OC(=O)COc1cc(Cl)c(Cl)cc1Cl)c1ccccn1	34.8	16.7	27.8	-13.0	i	.
S=C(NCCSCc1ccccc1Cl)Nc1ccccc1	29.2	34.2	38.3	-4.6	i	.
CN=C(C)/C(C(=O)OC)=C(/O)c1c(F)cccc1F	6.2	10.4	-18.4	-0.9	.	.

Screens (PubChem)
